These results are taken from PubChem BioAssay (EPA / NIEHS).

The AC50 is the midpoint of the concentration-response curve, whichever way the signal moves.

Experiment [1] can be described thus: Tanguay_ZF_120hpf_SOMI_legacy: (Legacy) Oregon State University Tanguay Lab 120 Hour Post-fertilization zebrafish Assay for Somite Malformation (AID 2283647). The procedure, abridged:
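Read-out: presence or absence of somite malformation in 120 hpf larvae, gain-of-signal relative to DMSO baseline. Embryos lacked chorion (pronase, 4 hpf) and were exposed statically from 6 hpf at 28C; dead larvae not scored.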

Experiment [2] in a line: Tanguay_ZF_120hpf_PFIN_legacy: (Legacy) Oregon State University Tanguay Lab 120 Hour Post-fertilization zebrafish Assay for Pectoral Fin Malformation (AID 2283648).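 Note: each larva judged yes or no for fin defect by brightfield with dead larvae skipped.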 The procedure, abridged:
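5D WT zebrafish; pronase dechorionation 4 hpf; 1 embryo/well at 6 hpf; static exposure to 120 hpf, 28C, sealed, foil-covered; final DMSO 0.64% v/v; 5 uM trimethyltin chloride positive control; fin defect scored yes/no.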

The nature of experiment [3]: Tanguay_ZF_120hpf_CIRC_legacy: (Legacy) Oregon State University Tanguay Lab 120 Hour Post-fertilization zebrafish Assay for Circulatory Malformation (AID 2283651). The method in brief:
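Using wild-type Tropical 5D zebrafish, we exposed dechorionated embryos from 6 to 120 hpf in embryo medium with 0.64% DMSO. Circulatory defects were scored as present or absent; 5uM trimethyltin chloride served as positive control.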

A short description of experiment [4]: Tanguay_ZF_120hpf_SWIM_legacy: (Legacy) Oregon State University Tanguay Lab 120 Hour Post-fertilization zebrafish Assay for Swim Bladder Malformation (AID 2283654).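 Note: swim bladder malformation in each larva scored yes or no under brightfield.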 The method in brief: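 Embryos lacking chorions were exposed individually and statically to test chemical from 6 to 120 hpf at 28C, with 0.64% DMSO as vehicle. At 120 hpf, swim bladder malformation was recorded as present or absent by brightfield microscopy.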

A short description of experiment [5]: Tanguay_ZF_120hpf_TRUN_legacy: (Legacy) Oregon State University Tanguay Lab 120 Hour Post-fertilization zebrafish Assay for Truncated Body (AID 2283655). The procedure, abridged: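 Truncated body is recorded as a binary endpoint at 120 hpf by brightfield imaging of wild-type 5D larvae. Exposure runs statically from 6 hpf at 28C with 0.64% DMSO; embryos dying earlier are not scored.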

The nature of experiment [6]: Tanguay_ZF_120hpf_NC_legacy: (Legacy) Oregon State University Tanguay Lab 120 Hour Post-fertilization zebrafish Assay for Notochord and Tail Malformation (AID 2283656). The method in brief: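 Dechorionated 5D zebrafish, 1/well from 6 hpf; static exposure to 120 hpf, 28C, sealed, dark; final DMSO 0.64% v/v. NC scored binary (present/absent); dead embryos not scored. Fit vs DMSO baseline, gain direction.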

A short description of experiment [7]: Tanguay_ZF_120hpf_CFIN_legacy: (Legacy) Oregon State University Tanguay Lab 120 Hour Post-fertilization zebrafish Assay for Caudal Fin Malformation (AID 2283649). The procedure, abridged: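 Binary presence or absence of caudal fin malformation at 120 hpf, read by brightfield microscopy, with DMSO as baseline. Larvae came from 5D wild-type embryos exposed statically from 6 hpf at 28C after pronase dechorionation.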

Experiment [8] concerns Thyroperoxidase (TPO), gene 54314. Put plainly: CCTE_Simmons_AUR_rTPO: CCTE's Amplex UltraRed Assay for Thyroperoxidase (TPO) Inhibition, Simmons Lab (AID 2283662).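 Note: potency for loss of signal meaning inhibition of peroxidase activity.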 The method in brief:
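Rat thyroid microsomes (5 ug protein) were incubated with test compound (8 concentrations, 5 nM–87.5 uM final, 0.5% DMSO), 25 uM Amplex UltraRed and 300 uM H2O2 in 200 mM phosphate buffer for 30 min at 37C in the dark; fluorescence read at 544/590 nm.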

Experiment [9] in a line: CCTE_Simmons_CellTiterGLO_HEK293T: Viability Assessment in CCTE's Assays for Thyroperoxidase (TPO) Inhibition, Simmons Lab (AID 2283665).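 Note: cells exposed to compound for 24 h before readout; actives reduce ATP signal below DMSO vehicle meaning cytotoxicity.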 The method in brief: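 Cytotoxicity counter-screen: human HEK293T cells in low-serum (1% FBS) medium receive test chemical, 5 nM to 87.5 uM final, for 24 h; ATP is quantified by luciferase luminescence.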
A short description of experiment [10]: Tanguay_ZF_120hpf_TR_legacy: (Legacy) Oregon State University Tanguay Lab 120 Hour Post-fertilization zebrafish Assay for Touch Response (AID 2283667). The procedure, abridged: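 5D WT embryos; static exposure to 120 hpf, 28C, sealed/dark; DMSO 0.64% v/v final. TR scored present/absent; dead embryos excluded. Pos ctrl 5uM trimethyltin chloride.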
Experiment [11] in a line: STM_H9_OrnithineISnorm_perc: Stemina devTOX quickPredict H9 human embryonic stem cell (hESC)-based Assay for Ornithine (ORN) Metabolite Biomarker, Normalized (AID 2283712; active = hit-call score of the fitted dose curve at least 0.9, where 1 is the maximum; inactive = score below 0.9;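 note: ornithine released into spent medium during last day measured by mass spectrometry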). The procedure, abridged:
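Cells: undifferentiated H9 hESC. Dosing: 72 h, media replaced every 24 h. Sample: final 24-h conditioned media, 40% acetonitrile. Read: UPLC-HRMS ornithine area vs 13C standard, % DMSO control.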

The nature of experiment [12]: STM_H9_CystineISnorm_perc: Stemina devTOX quickPredict H9 human embryonic stem cell (hESC)-based Assay for Cystine (CYSS) Metabolite Biomarker, Normalized (AID 2283713; active = hit-call score of the fitted dose curve at least 0.9, where 1 is the maximum; inactive = score below 0.9). The procedure, abridged:
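Secreted cystine was measured by UPLC-HRMS in H9 hESC medium after 72h compound exposure with 24-hourly replenishment. Values are standard-normalized areas relative to 0.1% DMSO.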

Experiment [13] can be described thus: STM_H9_OrnCyssISnorm_ratio: Stemina devTOX quickPredict H9 human embryonic stem cell (hESC)-based Assay for Ornithine (ORN):Cystine (CYSS) Ratio (AID 2283714). The procedure, abridged: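 Steps: H9 hESCs in pluripotent state dosed 72h, medium plus compound renewed every 24h; conditioned medium from the final 24h deproteinized in 40% acetonitrile; ORN and CYSS quantified by UPLC-HRMS with C13 spike-ins; ratio relative to vehicle.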

A short description of experiment [14]: CCTE_Padilla_ZF_144hpf_TERATOSCORE: (Legacy) CCTE's 144 Hour Post-fertilization zebrafish Assay Teratoscore, Padilla Lab (AID 2283679; active = hit-call score of the fitted dose curve at least 0.9, where 1 is the maximum; inactive = score below 0.9;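 note: zebrafish embryos with chorions exposed by immersion from 6-8 hpf to 5 dpf with daily renewal; teratogenicity score from eye scoring of death hatching and malformations at 144 hpf; higher score means more developmental defects relative to DMSO baseline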). The method in brief: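 Larvae scored by eye at 144 hpf for death, hatching and malformations after a day in clean Hanks'. Before that, daily-renewed exposure at 80 uM (0.4% DMSO, 26C) from roughly 6-8 hpf through 5 dpf, 4 embryos per chemical.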

A short description of experiment [15]: Tanguay_ZF_120hpf_PIG_legacy: (Legacy) Oregon State University Tanguay Lab 120 Hour Post-fertilization zebrafish Assay for Pigmentation Malformation (AID 2283650). The procedure, abridged: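 Pronase dechorionation at 4 hpf; embryos plated at 6 hpf, one per well; static exposure, sealed and foil-covered, 28C, to 120 hpf; pigmentation read by brightfield, binary; DMSO 0.64% baseline, 5uM trimethyltin chloride positive control.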

Results filed as inconclusive are left out. The source made the active and inactive calls. Rule for the calls, unless noted: active = hit-call score of the fitted dose curve at least 0.9, where 1 is the maximum; inconclusive = response in the unintended direction; inactive = score below 0.9.

For the molecule `CCCC(=O)OCCC(C)C`, the molecule was classed as inactive in experiment [1], in experiment [2], in [3], in experiment [4], in experiment [5] and in experiment [6].
On to `CC(C)(c1cc(Br)c(O)c(Br)c1)c1cc(Br)c(O)c(Br)c1`, for which the molecule was classed as inactive in experiment [7], in experiment [3], in [5], in [6], in experiment [10] and in experiment [11]. Also, the outcome in experiment [12] and in experiment [13] was inactive. The AC50 was 18.5 µM (active) in [8] and 14.7 µM (active) in [9].
For `CC(C)(C)c1cc(/C=C2\SC(N)=NC2=O)cc(C(C)(C)C)c1O`, the outcome in experiment [1], in [2], in experiment [7], in [4], in experiment [5] and in [10] was inactive. The result in experiment [11] was inactive. For the same molecule, the AC50 is 5.18 µM (active) in experiment [8], 8.58 µM (active) in [9], 5 µM (active) in experiment [12] and 3.33 µM (active) in experiment [13].
Take `COc1ccc2cc(S(=O)(=O)N[C@H](CC(=O)N[C@H](Cc3ccc(CN4[C@H](C)CCC[C@@H]4C)cc3)C(=O)N(C)C(C)C)c3ccc4c(c3)OCO4)ccc2c1`: the result in experiment [2], in [7], in experiment [3], in [4], in experiment [5] and in experiment [6] was inactive. Further, in [10], the call was inactive. The results for the AC50 in experiment [11], in experiment [12] and in experiment [13] were 18.4 µM (active), 22.6 µM (active) and 23 µM (active), respectively.
As to `CC(=O)N1CCN(c2ccc(OC[C@H]3CO[C@](Cn4ccnc4)(c4ccc(Cl)cc4Cl)O3)cc2)CC1`, the result in [1], in [7], in [3], in experiment [4], in experiment [5] and in [6] was inactive. Further, in experiment [10], the molecule was classed as inactive. Moreover, the AC50 in [8] is 19.2 µM (active); in experiment [9], 1.26 µM (active); in [14] it was 14.3 µM (active); in experiment [11], 8.18 µM (active); in experiment [12], 1.58 µM (active); in experiment [13], 2.35 µM (active).
Consider `CCCCCCCCN(C)CCCCCCCC`, for which the result in experiment [1], in experiment [2], in [7], in [3], in [5] and in experiment [6] was inactive. In addition, the call in experiment [10], in [11], in [12] and in experiment [13] was inactive.
For the molecule `O=C(O)c1ccccc1C(=O)OCc1ccccc1`, the result in [2], in [7], in experiment [15], in experiment [3], in [4] and in experiment [6] was inactive. For the same molecule, the result in experiment [10] was inactive.
Turning to `Cc1cc(F)ccc1-c1cc(N2CC[C@@H](O)[C@H]2CO)ncc1N(C)C(=O)C(C)(C)c1cc(C(F)(F)F)cc(C(F)(F)F)c1`, the call in experiment [1], in [7], in experiment [15], in [3], in [4] and in experiment [5] was inactive. In addition, the result in experiment [6] and in [10] was inactive. Besides, in experiment [14], the AC50 was 4.05 µM (active).
For the molecule `O=c1ccc2ccccc2o1`, the call in experiment [1], in experiment [2], in experiment [7], in [3], in [5] and in [6] was inactive. The molecule was classed as inactive in experiment [10].
Take `Clc1cc(Cl)c2c(c1)N=C1CCCCCN1C2`: the molecule was classed as inactive in experiment [1], in experiment [2], in [7], in [3], in [4] and in [6]. The result in experiment [11], in [12] and in [13] was inactive. The AC50 in experiment [10] was 15.7 µM (active).
